Screening data: PubChem, Broad Institute
rRNA inh HTS: reduced GFP signal of wild-type E. coli, primary screen, bacterial rRNA inhibitor project, GFP/RFP fluorescence, OD600, single point; E. coli WT GFP vs humanized-ribosome RFP mutants, 24 h; hits give low values; DMSO median 0, no signal -100; GFP signal change (wild-type ribosome), % (no concentration beside the values); hit rate 1.6% among 350,000;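 active = significant combined selectivity score with lowered wild-type GFP, culture density cut under 30%, mutant RFP and density less affected; inactive = any of these conditions unmet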
ERAP1 inh: human ERAP1 aminopeptidase inhibitors, primary screen, biochemical, single point, plate reader | recombinant ERAP1, Leu-AMC fluorescence, 60 min | hit rate 0.15% among 340,000 | AID 652197, 2013 | inhibition, % at 10.7 µM | Endoplasmic reticulum aminopeptidase 1 (Homo sapiens), Q9NZ08;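 active = mean replicate inhibition of at least 30%, or all replicates individually reaching that 30% level; inactive = mean below 30% and not every replicate reaching it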;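 also: 0% = neutral control wells and 100% = L-leucinethiol positive control wells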
Target sequence (Q9NZ08 whole entry, looked up): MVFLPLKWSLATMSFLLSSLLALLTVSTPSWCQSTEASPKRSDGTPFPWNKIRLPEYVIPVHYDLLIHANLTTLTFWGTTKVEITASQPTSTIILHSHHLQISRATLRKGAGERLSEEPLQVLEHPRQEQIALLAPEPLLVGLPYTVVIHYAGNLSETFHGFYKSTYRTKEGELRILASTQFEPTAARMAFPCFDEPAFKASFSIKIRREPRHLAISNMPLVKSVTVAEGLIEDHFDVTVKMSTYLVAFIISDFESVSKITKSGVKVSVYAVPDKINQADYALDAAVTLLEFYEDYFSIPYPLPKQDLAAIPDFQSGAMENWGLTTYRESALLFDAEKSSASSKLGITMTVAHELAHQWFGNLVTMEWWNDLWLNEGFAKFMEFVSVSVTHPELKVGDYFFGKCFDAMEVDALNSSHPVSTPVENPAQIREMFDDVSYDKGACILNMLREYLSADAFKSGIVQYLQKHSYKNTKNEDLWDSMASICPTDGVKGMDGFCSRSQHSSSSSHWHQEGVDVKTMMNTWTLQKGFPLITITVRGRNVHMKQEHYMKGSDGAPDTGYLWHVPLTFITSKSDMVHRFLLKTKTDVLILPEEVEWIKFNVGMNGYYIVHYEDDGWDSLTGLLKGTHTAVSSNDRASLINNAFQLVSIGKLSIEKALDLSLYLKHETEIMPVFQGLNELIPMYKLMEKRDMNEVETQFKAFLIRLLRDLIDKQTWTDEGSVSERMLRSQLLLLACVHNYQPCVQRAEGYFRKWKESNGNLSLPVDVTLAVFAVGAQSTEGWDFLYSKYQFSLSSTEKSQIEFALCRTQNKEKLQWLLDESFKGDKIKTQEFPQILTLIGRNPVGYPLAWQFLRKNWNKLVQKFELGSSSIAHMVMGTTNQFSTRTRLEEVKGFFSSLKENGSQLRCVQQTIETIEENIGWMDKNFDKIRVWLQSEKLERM
PvdQ inh: P. aeruginosa PvdQ acylase inhibitors, primary screen, biochemical, fluorescence, plate reader and imaging, single point; inhibition, % at 10 µM; purified PvdQ acylase; hit rate 0.063% among 340,000; in the data active = inhibition above about 30%, passing the limit was not always enough;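 also: 0% = vehicle neutral wells and 100% = reference inhibitor wells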
ARNT TACC3 PPI: disruptors of ARNT/TACC3 protein interaction, primary screen, biochemical, AlphaScreen, single concentration; AlphaScreen His-ARNT PAS-B/GST-TACC3 binding, luminescence; TACC3 fragment carries E629A point mutation; hit rate 0.66% among 390,000; inhibition, % at 9.99 µM;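 active = mean inhibition of replicates at least 50% and at least half of replicates each reaching 50%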;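 also: 0% = complete ARNT plus TACC3 wells and 100% = ARNT alone without TACC3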
F508del corr: F508del CFTR correction, initial screen, CFBE line, single point; hit rate 0.36% among 350,000; CFBE cells, YFP halide quenching; stimulated with forskolin plus potentiator P3; % fluorescence drop versus neutral controls; activity (quench increase), % at 7.58 µM;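 active = mean added fluorescence quench of at least 8% versus neutral control, with both replicates also reaching 8%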;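 also: cells transiently co-express mutant CFTR-F508del with the halide-sensitive YFP; corrector assay measuring rescue of mutant channel to the surface after 24 h compound exposure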
* hit, by the source's call; · = no result shown; + = active, no number. A selection: hits, their analogues and other compounds. The true share with any hit is near 2.1%.

SMILES | rRNA inh HTS | ERAP1 inh | PvdQ inh | ARNT TACC3 PPI | F508del corr
C[C@@H]1CN([C@@H](C)CO)C(=O)c2cccc(NC(=O)NC3CCCCC3)c2O[C@@H]1CN(C)Cc1ccc(Cl)c(Cl)c1 | -6 | -1 | · | 2 | 9.3*
Cc1cccc(/C=N/NC(=O)Cc2cccs2)c1 | -19* | 1 | -12 | -3 | -1
CC(C)NC(=O)Nc1ccc2c(c1)C(=O)N([C@H](C)CO)C[C@H](C)[C@H](CN(C)Cc1ccc(Cl)c(Cl)c1)OCCCC[C@@H](C)O2 | 3 | 0 | · | -7 | 1
COc1ccccc1CCC(=O)Nc1ccc2c(c1)c(=O)n(C)n2C | 6 | 38* | · | · | 2
CO[C@H]1CN(C)C(=O)c2ccc(NC(=O)c3cccc(F)c3)cc2OC[C@@H](C)N(C)C[C@@H]1C | -1 | -2 | · | -10 | -4
CCc1ccc(C(=O)N2CCC(c3nc4ccccc4s3)CC2)cc1 | · | · | 3 | -6 | ·
CN(CC(=O)Nc1ccccc1Cl)C(=O)COC(=O)c1ccc([N+](=O)[O-])s1 | -1 | 0 | 13 | 46* | 1
CCCCn1nnnc1-c1nc2ccccc2[nH]c1=O | 11 | -2 | · | · | 3
O=C(O)CC/C(=C\c1ccc(N2CCCC2)c([N+](=O)[O-])c1)c1nc2ccccc2s1 | -40* | -2 | 1 | -1 | -1
NC(CO)C(=O)NNCc1ccc(O)c(O)c1O (stereo not given) | 3 | 3 | -4 | 57* | -2
Nc1c2c(nc3ccc(Br)cc13)N(c1ccccc1)CC2 | · | · | -6 | 9 | ·
OC[C@@H]1CC[C@@H]2O[C@H](CCc3ccc(-c4ccccc4)cc3)[C@H](n3cc(-c4ccccc4)nn3)C[C@@H]2O1 | · | 0 | · | · | 0
NS(=O)(=O)c1ccc(S(=O)(=O)N(CCc2ccccc2)Cc2ccccn2)cc1 | 2 | -1 | -4 | -2 | 8.4*
CC1(C)CC(=O)C(C2C3=C(CC(C)(C)CC3=O)Oc3ccccc32)C(=O)C1 (stereo not given) | -22* | -2 | 7 | -6 | 1
COc1cc(NC(=O)COC(=O)c2n[nH]c3ccccc23)c(C)cc1[N+](=O)[O-] | 18 | -5 | -8 | -7 | 20*
COc1cccc(NC(=O)C[C@@H]2CC[C@H]3[C@H](COc4ccc(NC(=O)c5ccccc5F)cc4C(=O)N3C)O2)c1 | 0 | 1 | · | -8 | -2
COc1ccc(C(=O)C=Cc2ccc3c(c2)OCO3)cc1OC | 2 | 0 | · | · | 2
CC(=C/c1ccccc1)/C=N/N1CCN(Cc2ccc(C)cc2)CC1 | -25* | 2 | -6 | -6 | 0
C/C=C/c1cnc2c(c1)C(=O)N([C@H](C)CO)C[C@H](C)[C@H](CN(C)C(=O)c1cccnc1)O2 | 6 | 4 | · | 2 | 1
COc1ccc(S(=O)(=O)Nc2cc(SCC(=O)O)c(O)c3ccccc23)cc1 | -25 | -3 | -2 | 61* | 2
Nc1nc(SCc2ccccc2)c2ncn(Cc3ccccc3)c2n1 | -17* | 2 | -19 | -8 | -1
Cc1c(-n2c(SCC(C)C)nc3ccccc3c2=O)c(=O)n(-c2ccccc2)n1C | -26* | 0 | -14 | -1 | 1
O=C(CSc1nc2ccccc2s1)Nc1ncccn1 | · | · | -10 | · | ·
Clc1ccc(-c2nc(NCCCN3CCOCC3)c3ccccc3n2)cc1 | -17* | 0 | 0 | 16 | 2
CCc1ccc(O)c(-c2cc(C(=O)Nc3cccnc3)[nH]n2)c1 | -37* | · | 9 | -8 | 1
SMILES | rRNA inh HTS | ERAP1 inh | PvdQ inh | ARNT TACC3 PPI | F508del corr
O=C(Nc1ccccc1)Nc1ccc2c(c1)[C@@H]1C[C@H](CC(=O)N3CCCCC3)O[C@@H](CO)[C@@H]1O2 | 1 | 0 | · | -9 | -1
CCS(=O)(=O)C(C)(CCl)C(=O)Nc1ccc(C(=O)OC)cc1 (stereo not given) | 15 | 3 | -10 | + | 2
Cc1c(C)c2ccc(O)c(CN3CCCC3)c2oc1=O | 5 | 51* | -8 | 3 | -1
O=C(c1ccc2ccccc2c1)N1CCN(Cc2ccccc2)CC1 | -22 | -2 | -13 | -11 | 11*
Cc1noc(C)c1NC(=O)Nc1ccc2c(c1)C(=O)N(C)[C@@H]1CC[C@H](CC(=O)N[C@H]3CCN(Cc4ccccc4)C3)O[C@H]1CO2 | 5 | -1 | · | 1 | 3
COc1ccc(CCNC(=S)NCCc2c[nH]c3ccccc23)cc1 | -33* | · | 9 | 11 | 0
C[C@H](CO)N1C[C@H](C)[C@H](CN(C)C(=O)CCC(F)(F)F)OCc2ccccc2-c2c(n(C)c3ccccc23)C1=O | -4 | 5 | · | -5 | 4
Cc1cccc(NC(=O)c2ccc(-c3ccccc3[N+](=O)[O-])o2)c1 | -32* | 0 | 0 | 1 | -3
COc1ccc(N2CC(C(=O)Nc3nc4ccc(F)cc4s3)CC2=O)c(OC)c1 (stereo not given) | -30* | 2 | -5 | 5 | 0
C[C@H](CO)N1C[C@H](C)[C@H](CN(C)Cc2ccc(C(F)(F)F)cc2)Oc2c(cccc2N(C)C)C1=O | -3 | -1 | · | 5 | 1
O=C(NCC1CC1)[C@@H]1[C@@H](CO)[C@@H]2Cn3c(ccc(-c4ccccc4F)c3=O)[C@H]1N2Cc1cncnc1 | 2 | 0 | · | -1 | 3
O=C(C1CCCC1)N1CC(=O)N2[C@@H](CO)[C@H](c3ccc(Br)cc3)[C@@H]2C1 | 1 | 1 | · | · | -1
Cc1ccc(NC(=O)Cn2c(=O)c(C)nc3ccccc32)cc1 | 4 | 4 | -8 | -3 | 0
COc1ccc(Cc2c(-c3ccc(OC)c(OC)c3)nc3ccc(C)cn23)c(C)c1 | -32* | · | · | · | 2
Cc1ccccc1-n1ncc2c(SCC(=O)NC3CCCC3)ncnc21 | 12 | -8 | -9 | -2 | -1
Cc1ccc(N2CC(C(=O)N(C)CC(=O)Nc3ccc(Cl)c(C(F)(F)F)c3)CC2=O)cc1 (stereo not given) | -36 | 0 | -13 | 10 | 9.2*
Cc1c(Cl)cccc1NC(=S)N(CCN(C)C)C(C)c1ccccn1 (stereo not given) | 12 | · | -8 | 54* | 1
CC(=O)N1CCSc2ccc(S(=O)(=O)Nc3cccc(C)c3)cc21 | -23* | -3 | -10 | 8 | 3
Cc1ccc(-n2[nH]c(C)c(/C=N/n3c(C)nc4ccccc4c3=O)c2=O)cc1 | 11 | 4 | -3 | 24 | ·
COc1ccccc1-c1nc2c3ccccc3nc(=S)n2[nH]1 | -27* | -2 | 3 | -6 | 5
CCCn1cnc2c(SCc3ccccc3)nc(N)nc21 | -6 | 3 | -13 | -6 | -2
CC(C)CCNC(=O)C(c1ccco1)N(CC1CCCO1)C(=O)Cn1nnc2ccccc21 (stereo not given) | 4 | 1 | -10 | 3 | ·
